Values joined by “and” are separate entries in the source; they are usually repeats but may differ in a detail not shown here. Equal entries are not always repeated. Records with an inconclusive call do not appear. Where a call stands in place of a potency, no number is given. Unmarked numbers belong to inactive results. Active and inactive are the calls of the source. Calls follow the shape of the dose curve; as a rule, active = well fitted curve in the direction sought with a large enough effect; inconclusive = small, poorly fitted or top-dose-only effect, or another doubt; inactive = no such curve, though single readings can be large; an effect the other way counts as inactive or inconclusive.
What was measured:
[1] = qHTS assay to identify small molecule inhibitors of chordoma cells - UCH-1 (AID 1259355); also: nearly all actives have a fitted effect of over 55% in size; also: potency is read from the fitted curve at half-maximal effect; series mostly up to about 46 µM
Summary of the method: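 800 cells/well, overnight attach; compounds pinned at 15 concs, then auranofin/camptothecin/doxorubicin/rubitecan/topotecan combo added; 48hr 37 C, 5% CO2; CellTiter-Glo, 30min RT, luminescence.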

[2] = qHTS assay to identify small molecule inhibitors of chordoma cells - UCH-2 (AID 1259356); also: potency is read from the fitted curve at half-maximal effect
[3] = qHTS Assay for Identifying Gametocytocidal Compounds (AID 743244);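 also: actives lower the fluorescent signal which means gametocytes are killed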; conditions: P. falciparum 3D7 stage III-V gametocytes, alamarBlue, 72 h; max response: hits give low values
Summary of the method: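 Stage III–V gametocytes of P. falciparum 3D7 were seeded at 20,000 cells/well onto pre-dispensed compounds. After 72 h, 37 °C, 5% CO2, alamarBlue was added for another 24 h.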

[4] = P-glycoprotein substrates identified in KB-8-5-11 adenocarcinoma cell line, qHTS therapeutic library screen (AID 1346987); also: nearly all actives have a fitted effect of over 65% in size; also: potency is read from the fitted curve at half-maximal effect
Summary of the method: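 Compounds are pinned in dose-response onto KB-8-5-11 cells (500 cells/well, colchicine-free medium) and left 72 h at 37 degree C. CellTiter-Glo luminescence then yields AC50 values.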

[5] = qHTS assay for cell viability of the p53RE-bla HCT-116 cell line (AID 743292); also: nearly all actives have a fitted effect of over 55% in size
Summary of the method: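 CellSensor p53RE-bla HCT-116 cells (4,000/well) pre-incubated 5 h at 37 C, then exposed to compounds in DMSO for 16 h at 37 C. Viability read as ATP content by CellTiter-Glo luminescence after 30 min at room temperature.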

[6] = P-glycoprotein substrates identified in KB-3-1 adenocarcinoma cell line, qHTS therapeutic library screen (AID 1346986); also: nearly all actives have a fitted effect of over 60% in size
Summary of the method: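 Viability read by CellTiter-Glo after 72 h compound exposure in dose-response of KB-3-1 and KB-8-5-11 (P-gp-high) cells. Hits needed AC50 < 10 uM, >50% maximum response and curve class -1.1 to -2.4. Cherry-picks retested ± tariquidar, including pcDNA/MDR-19 HEK-293 pair.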

SMILES | Potency [1] | Potency [2] | max response [3] | Potency [4] | Potency [5] | Potency [6]
C[C@@H](Cc1ccccc1)NCCC(c1ccccc1)c1ccccc1 | inactive | inactive | – | – | – | –
CN(C)[C@H](Cc1ccccc1)c1ccccc1 | inactive | inactive | -4.16% | inactive | – | –
CCOC(=O)/C=C(C)/C=C/C[C@@H](C)CCCC(C)C | inactive | inactive | 10.1% | inactive | – | –
CNC(C)C(O)c1ccc(O)cc1 (stereo not drawn) | inactive | inactive | -4.84% and 8.32% | inactive | – | –
c1csc(C2(N3CCCCC3)CCCCC2)c1 | inactive | inactive | -3.82% | inactive | – | –
CCC1(C)CC(=O)NC(=O)C1 | inactive | inactive | – | inactive | – | –
CNC(=O)OCC[N+](C)(C)C | inactive | inactive | -1.58% | inactive | – | –
O=C1C[C@@H]2OCC=C3CN4CC[C@]56c7ccccc7N1[C@H]5[C@H]2[C@H]3C[C@H]46 | inactive | inactive | 1.95% | inactive | inactive | inactive
O=C1CN(O)C(c2ccccc2)=c2cc(Cl)ccc2=N1 | inactive | inactive | – | inactive | – | –
NCC[C@H](O)C(=O)N[C@@H]1C[C@H](N)[C@@H](O[C@H]2O[C@H](CN)[C@@H](O)[C@H](O)[C@H]2N)[C@H](O[C@@H]2O[C@H](CO)[C@@H](O)[C@H]2O)[C@H]1O | inactive | inactive | – | inactive | – | –
F/C(COc1ccc2c(c1)[nH]c1ccccc12)=C1/CN2CCC1CC2 | inactive | inactive | – | inactive | – | –
c1ccc(C2(N3CCCC3)CCCCC2)cc1 | inactive | inactive | -1.69% | inactive | – | –
C[C@H]1CC[C@]2(NC1)O[C@H]1C[C@H]3[C@@H]4CC[C@H]5C[C@@H](O)CC[C@]5(C)[C@H]4CC[C@]3(C)[C@H]1[C@@H]2C | inactive | inactive | 2.92% | inactive | – | –
O=C(NC(=O)c1c(F)cccc1F)Nc1ccc(Cl)c(Oc2ncc(C(F)(F)F)cc2Cl)c1 | inactive | inactive | -9.15% | inactive | – | –
CC[C@H]1[C@@H]2C[C@H]3[C@@H]4N(C)c5ccccc5[C@]45C[C@@H](C2[C@H]5O)N3[C@@H]1O (stereo partly drawn) | inactive | inactive | 7.56% | inactive | – | –
C[N+]1([O-])[C@@H]2CC[C@H]1CC(OC(=O)C(CO)c1ccccc1)C2 (stereo partly drawn) | inactive | inactive | 6.16% and -9.54% | inactive | – | –
CCNC1(c2cccs2)CCCCC1=O (stereo not drawn) | inactive | inactive | -0.213% | inactive | – | –
CC(=O)Oc1ccc2c3c1O[C@H]1[C@@H](OC(C)=O)C=C[C@H]4[C@@H](C2)N(C)CC[C@@]341 | inactive | inactive | 1.05% and 0.272% | inactive | – | –
COC([CH2][Hg])CNC(=O)c1ccccc1OCC(=O)O (stereo not drawn) | inactive | inactive | 2.8% | inactive | – | –
ClC1=C(Cl)[C@]2(Cl)[C@@H]3[C@H]4C[C@H]([C@@H]5O[C@H]45)[C@@H]3[C@@]1(Cl)C2(Cl)Cl | inactive | inactive | 19.8% | inactive | – | –
COc1cc2c(cc1OC)[C@@]13CCN4CC5=CCO[C@H]6CC(=O)N2[C@H]1[C@H]6[C@H]5C[C@H]43 | inactive | inactive | 18.6% | inactive | – | –
CC1(C)[C@H](C=C(Cl)Cl)[C@H]1C(=O)OCc1c(F)c(F)cc(F)c1F | inactive | inactive | 0.31% | inactive | – | –
Cc1cccc(C(C)c2cnc[nH]2)c1C (stereo not drawn) | inactive | inactive | 17.3% | inactive | – | –
CCC(=O)O[C@]1(c2ccccc2)CCN(C)C[C@H]1C | inactive | inactive | -3.07% | inactive | – | –
c1cc2c(c(NC3=NCCN3)c1)CCCC2 | inactive | inactive | -7.43% | inactive | – | –
CN(C)CCCCCCN(C)C (tested in a mixture with another compound) | inactive | inactive | 14.8% | inactive | – | –
C[C@]12CC[C@H](OS(=O)(=O)O)CC1=CC[C@@H]1[C@@H]2CC[C@]2(C)C(=O)CC[C@@H]12 | inactive | inactive | 33.6% | inactive | – | –

SMILES | Potency [1] | Potency [2] | max response [3] | Potency [4] | Potency [5] | Potency [6]
CCC1(CC)C(=O)NC(=O)N(C)C1=O | inactive | inactive | -12.2% | inactive | – | –
CNc1ccc(C(=O)CC(O)CCC(C)C2OC(=O)CC(O)CC(=O)CC(O)CC(O)CC(O)CC(O)CC3(O)CC(O)C(C(=O)OC)C(CC(O[C@@H]4O[C@H](C)[C@@H](O)[C@H](N)[C@@H]4O)/C=C/C=C/C=C/C=C/C=C/C=C/C=C/C2C)O3)cc1 (stereo partly drawn) | inactive | inactive | 22.8% | inactive | – | –
C=CCN1CC[C@]23c4c5ccc(O)c4O[C@H]2[C@@H](O)C=C[C@H]3[C@H]1C5 | inactive | inactive | 2.17% | inactive | – | –
Clc1ccc(C2(Cn3cncn3)OCCO2)c(Cl)c1 | inactive | inactive | -2.25% | inactive | – | –
COc1ccc2c3c1O[C@H]1[C@@H](O)C=C[C@H]4[C@@H](C2)NCC[C@@]341 | inactive | inactive | -9% | inactive | – | –
C[N+]1(C)[C@@H]2CC[C@H]1CC(OC(=O)c1c[nH]c3ccccc13)C2 (stereo partly drawn) | inactive | inactive | 8.77% | inactive | – | –
CN[C@H]1C[C@@H](N)[C@H](O)[C@@H](O[C@@H]2O[C@H](CO)[C@H](O)[C@@H]3OC4(O[C@H]23)O[C@H](C(N)CO)[C@H](O)[C@H](O)[C@H]4O)[C@@H]1O (stereo partly drawn) | inactive | inactive | -0.708% and -7.43% | inactive | – | –
c1ccc2sc(SNC3CCCCC3)nc2c1 | inactive | inactive | 27.5% | inactive | – | –
CN(C)[C@@H]1C(=O)C(C(N)=O)=C(O)[C@@]2(O)C(=O)C3=C(O)c4c(O)ccc(Cl)c4[C@@](C)(O)[C@H]3C[C@@H]12 | inactive | inactive | 3.58% | inactive | – | –
O=C1OC2(c3cc(Br)c(O)cc3Oc3c2cc(Br)c(O)[c]3[Hg])c2ccccc21 (stereo not drawn) | inactive | inactive | -1.46% | inactive | – | –
CCC/C=C/C=C/C(=O)O[C@H]1/C(=C/C(=O)OC)C[C@H]2C[C@H]([C@@H](C)O)OC(=O)C[C@H](O)C[C@@H]3C[C@H](OC(C)=O)C(C)(C)[C@](O)(C[C@@H]4C/C(=C/C(=O)OC)C[C@H](/C=C/C(C)(C)[C@]1(O)O2)O4)O3 | inactive | inactive | -10.9% | inactive | – | –
CCNC(C)Cc1cccc(C(F)(F)F)c1 (stereo not drawn) | inactive | inactive | 22.8% | inactive | – | –
OC[C@@H](O)[C@H]1O[C@@H]2O[C@H](C(Cl)(Cl)Cl)O[C@@H]2[C@H]1O | inactive | inactive | 13.7% | inactive | – | –
[2H]C([2H])([2H])[C@H](N)Cc1ccccc1 | inactive | inactive | 14.3% | inactive | – | –
COC1=CC=C2[C@H]3Cc4ccc(OC)c5c4[C@@]2(CCN3C)[C@H]1O5 | inactive | inactive | 13.9% | inactive | – | –
CCCCCCCCCC(=O)O[C@H]1CC[C@H]2[C@@H]3CCC4=CC(=O)CC[C@]4(C)[C@H]3CC[C@]12C | inactive | inactive | 4.27% | 16400 nM (active) | – | –
CC(C)(O)[C@@H]1[C@H]2OC(=O)[C@@H]1[C@]1(O)C[C@H]3O[C@]34C(=O)O[C@H]2[C@]14C | inactive | inactive | -7.5% and 15.4% | inactive | – | –
CCCCC[C@@H](O)C1C(=O)OC(C)[C@H](O)/C=C/C=C/C=C/C=C/C=C(\C)C(O)C(O)C(O)C[C@H](O)C[C@H](O)C[C@H](O)C[C@H](O)C[C@@H]1O (stereo partly drawn) | inactive | inactive | 0.532% and 10.2% | inactive | – | –
CNC1(c2ccccc2Cl)CCCCC1=O (stereo not drawn) | inactive | inactive | 16% and -7.76% | inactive | – | –
C[C@@H](Cc1ccccc1)N(C)C | inactive | inactive | -7.23% | inactive | – | –
CC(=O)OCC(=O)[C@H]1CC[C@H]2[C@@H]3CC[C@H]4C[C@H](O)CC[C@]4(C)[C@H]3C(=O)C[C@]12C | inactive | inactive | 11.4% | inactive | – | –
O=C(CS(=O)C(c1ccccc1)c1ccccc1)NO (stereo not drawn) | inactive | inactive | -0.968% | inactive | – | –
O=C1C[C@@H]2OCC=C3CN4CC[C@]56c7ccccc7N1[C@H]5[C@H]2[C@H]3C[C@H]46 (tested in a mixture with another compound) | inactive | inactive | 12.7% and 17.6% | inactive | – | –
OC[C@@H](O)[C@H]1O[C@@H]2O[C@@H](C(Cl)(Cl)Cl)O[C@@H]2[C@H]1O | inactive | inactive | -7.25% | inactive | – | –
ClC=C(Cl)Cl | inactive | inactive | -0.112% | inactive | inactive | –
CC(=O)O[C@H]1C[C@H](O[C@H]2[C@@H](O)C[C@H](O[C@H]3[C@@H](O)C[C@H](O[C@H]4CC[C@@]5(C)[C@H](CC[C@@H]6[C@@H]5C[C@@H](O)[C@]5(C)[C@@H](C7=CC(=O)OC7)CC[C@]65O)C4)O[C@@H]3C)O[C@@H]2C)O[C@H](C)[C@H]1O[C@@H]1O[C@H](CO)[C@@H](O)[C@H](O)[C@H]1O | 251 nM (active) | 146 nM (active) | -19.5% | 206 nM (active) | – | –
C[C@@H]([C@H](O)c1ccccc1)N(C)C | inactive | inactive | 8.71% | inactive | – | –

From PubChem BioAssay (NCATS)
